In the library only some 17% were active in any assay of this set; here they are far more common.
HepG2 viability: qHTS for Inhibitors of TGF-b: Cytotox Counterscreen. HepG2 CAGA-GFP viability, ATP luminescence, 18 h. Potency, µM (doses to about 46.1 µM), hits mostly cytotoxic. actives 0.76% (n = 410,000). AID 588856, 2011
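HepG2 CAGA-GFP cells (1000/well, DMEM with 1% FBS) received compound, then TGF-beta at 500 pg/mL final, and were incubated 18 hours at 37 degrees C. Viability was read by CellTiter-Glo luminescence. Media-only wells were set as complete cell-killing and DMSO as no toxicity.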
S2 tox: Viability Counterscreen for Primary qHTS for Inhibitors of ATXN expression. S2 cells (HEK-293 line with an ATXN2-luciferase reporter) viability, CellTiter-Fluor protease fluorescence, 24 h. Potency, µM (top dose mostly 56.7 µM), actives largely listed as cytotoxic. actives 0.49% (n = 400,000). AID 651635, 2014; note: nearly all actives have a fitted effect of over 40% in size
TDP1 cell noCPT: qHTS for Inhibitors of human tyrosyl-DNA phosphodiesterase 1 (TDP1): qHTS in cells in absence of CPT. DT40 Tdp1-/- hTDP1 cells, no CPT, ATP luminescence, 48 h. Potency, µM (top dose mostly 46.2 µM), actives largely listed as inhibitors. actives 15% (n = 420,000). AID 686978, 2013; note: nearly all actives have a fitted effect of over 55% in size
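Camptothecin absent (DMSO only). Human TDP1-complemented DT40 knockout cells, 400 cells/well, 37 °C for minimum 48 hr; ATP measured via CellTiter-Glo, 30 min dark incubation, luminescence.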
TGFb inhibitor: qHTS for Inhibitors of TGF-b | HepG2 CAGA-GFP TGF-b/SMAD3 reporter, GFP fluorescence, 18 h; TGF-beta stimulated, 500 pg/mL final | actives 1.2% (n = 410,000) | Potency, µM (doses to about 46.1 µM), actives largely listed as inhibitors; note: nearly all actives have a fitted effect of over 65% in size
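First, reporter cells (HEPG2 CAGA-GFP) rested 2 h at 37 degrees C. Next, compounds were pinned in and TGF-beta added to 500 pg/mL final. After 18 h, GFP was imaged per cell and summed per well.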
DT40 TDP1 CPT: qHTS for Inhibitors of human tyrosyl-DNA phosphodiesterase 1 (TDP1): qHTS in cells in presence of CPT; chicken DT40 Tdp1-/-;hTDP1 cells + 20 nM CPT, ATP luminescence, 48 h; Potency, µM (titrated, usually from 46.2 µM), hits mostly inhibitors; actives 12% (n = 420,000); AID 686979, 2013; note: nearly all actives have a fitted effect of over 55% in size
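Chicken DT40 Tdp1-/- cells complemented with human TDP1, 400 cells/well, exposed to compounds plus 20 nM camptothecin for at least 48 h at 37 C; viability read as ATP content by CellTiter-Glo luminescence.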
ATXN2 expr inh: Primary qHTS for Inhibitors of ATXN expression. HEK-293 ATXN2-luciferase reporter, luminescence, 24 h. actives 0.72% (n = 360,000). AID 1745845, 2022. Potency, µM (titrated, usually from 57 µM), hits mostly inhibitors; note: nearly all actives have a fitted effect of over 55% in size
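ATXN2-luciferase reporter cells (luciferase flanked by upstream and downstream ATXN2 gene portions) were treated 24 h at 37 °C with compounds at up to 57 uM. SteadyGlo luminescence gave expression; GF-AFC fluorescence gave viability.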
Hits are given with their value; [ ] = remark or other dose. Calls come from the whole dose curve; as a rule, active = well fitted curve in the direction sought with a large enough effect; inconclusive = small, poorly fitted or top-dose-only effect, or another doubt; inactive = no such curve, though single readings can be large; an effect the other way counts as inactive or inconclusive.

For Cc1nn(-c2ccccc2)c2[nH]c(=O)c(CNc3ccc(N4CCOCC4)cc3)cc12 the results were HepG2 viability inactive, S2 tox inactive, TDP1 cell noCPT 18µM, TGFb inhibitor inactive, DT40 TDP1 CPT 18µM and ATXN2 expr inh inactive.
Screening C=CCn1c(SCc2cc(C(C)=O)ccc2OCC)nc2ccccc2c1=O returned HepG2 viability inactive, S2 tox inconclusive, TDP1 cell noCPT 0.82µM, TGFb inhibitor inconclusive, DT40 TDP1 CPT 1.6µM and ATXN2 expr inh inactive.
Screening Cc1c(C(=O)N2CCCCCC2(C)C(=O)NCC(C)C)oc2ccccc12 (centres undefined) returned HepG2 viability inactive, S2 tox inactive, TDP1 cell noCPT 18µM, TGFb inhibitor inactive, DT40 TDP1 CPT inconclusive and ATXN2 expr inh inactive.
Screening COCCOC(=O)c1c(NC(=O)CN2CCc3ccccc32)sc(C(N)=O)c1C returned HepG2 viability inactive, S2 tox inactive, TDP1 cell noCPT inactive, TGFb inhibitor inactive, DT40 TDP1 CPT inconclusive and ATXN2 expr inh inactive.
Screening Cc1ccc(C2/C=C\CC(NC(=O)OCC3c4ccccc4-c4ccccc43)CC(=O)N2Cc2ccccc2)cc1 (centres undefined) returned HepG2 viability inactive, S2 tox inconclusive, TDP1 cell noCPT 16.4µM, TGFb inhibitor inconclusive, DT40 TDP1 CPT inconclusive and ATXN2 expr inh inactive.
O=C(COc1ccc(Br)cc1)Nc1ccc([N+](=O)[O-])cn1 was read as HepG2 viability inactive, S2 tox inactive, TDP1 cell noCPT inactive, TGFb inhibitor inactive, DT40 TDP1 CPT inactive and ATXN2 expr inh inactive.
`CCOc1ccc(S(=O)(=O)N(CC)CC(=O)NCc2ccccn2)cc1C` gave HepG2 viability inactive, S2 tox inactive, TDP1 cell noCPT inconclusive, TGFb inhibitor inactive, DT40 TDP1 CPT inactive and ATXN2 expr inh inactive.
`O=C(NC(=O)N1CCN(c2ccc(F)cc2)CC1)c1ccccc1` gave HepG2 viability inactive, S2 tox inactive, TDP1 cell noCPT inactive, TGFb inhibitor inactive, DT40 TDP1 CPT inactive and ATXN2 expr inh inactive.
`Nc1ccccc1C=C1Cc2ccccc2C1=O` gave HepG2 viability inactive, S2 tox inactive, TDP1 cell noCPT inactive, TGFb inhibitor inactive, DT40 TDP1 CPT inactive and ATXN2 expr inh inactive.
For Cc1ccc(O)c(NC(=O)c2cccc(NC(=O)c3ccco3)c2)c1 the results were HepG2 viability inactive, S2 tox inconclusive, TDP1 cell noCPT 23.1µM, TGFb inhibitor inactive, DT40 TDP1 CPT inconclusive and ATXN2 expr inh inactive.
Screening O=C(N/N=C1\CCCc2ccccc21)C(O)c1ccccc1 (centres undefined) returned HepG2 viability inactive, S2 tox inactive, TDP1 cell noCPT inactive, TGFb inhibitor inconclusive, DT40 TDP1 CPT inactive and ATXN2 expr inh inactive.
`CCNC(=O)C1(C)CCCN(C(=O)c2ccc3sccc3c2)C1` (centres undefined) gave HepG2 viability inactive, S2 tox inactive, TDP1 cell noCPT inactive, TGFb inhibitor inactive, DT40 TDP1 CPT inactive and ATXN2 expr inh inactive.
For CC(=O)c1cc(F)c(N2CCN(c3ccc([N+](=O)[O-])cc3F)CC2)cc1C the results were HepG2 viability inactive, S2 tox inactive, TDP1 cell noCPT inactive, TGFb inhibitor inactive, DT40 TDP1 CPT inconclusive and ATXN2 expr inh inactive.
Cc1nc2ccc([N+](=O)[O-])cc2c(=O)n1Cc1ccc([N+](=O)[O-])cc1 was read as HepG2 viability inactive, S2 tox inactive, TDP1 cell noCPT inconclusive, TGFb inhibitor inactive and DT40 TDP1 CPT inconclusive.
`COc1ccc(NC(=O)CSc2nc(-c3cccc(C)c3)[nH]c2-c2ccccc2)cc1OC` gave HepG2 viability inactive, S2 tox inconclusive, TDP1 cell noCPT 6.5µM, TGFb inhibitor 11µM, DT40 TDP1 CPT 9.2µM and ATXN2 expr inh inconclusive.
Clc1ccccc1N/N=C/c1ccc2c(c1)OCO2 was read as HepG2 viability inactive, S2 tox inactive, TDP1 cell noCPT inactive, TGFb inhibitor inactive, DT40 TDP1 CPT inactive and ATXN2 expr inh inactive.
For O=C(CSc1nnc(Cc2cccs2)n1Cc1ccco1)Nc1cc(Cl)cc(Cl)c1 the results were HepG2 viability inactive, S2 tox inactive, TDP1 cell noCPT inconclusive, TGFb inhibitor inconclusive, DT40 TDP1 CPT 26µM and ATXN2 expr inh inactive.
CC[C@]1(O)CC2CN(CCc3c([nH]c4ccccc34)[C@@](C(=O)OC)(c3cc4c(cc3OC)N(C)[C@H]3[C@@](O)(C(=O)OC)[C@H](OC(C)=O)[C@]5(CC)C=CCN6CC[C@]43[C@@H]65)C2)C1 (some centres undefined) was read as HepG2 viability inactive, TDP1 cell noCPT 0.141µM, TGFb inhibitor inconclusive and DT40 TDP1 CPT 0.0708µM.
Screening COc1ccc(C2=CC(c3ccc(F)cc3)n3nnnc3N2)cc1 (centres undefined) returned HepG2 viability inactive, TDP1 cell noCPT 18µM, TGFb inhibitor inactive, DT40 TDP1 CPT inconclusive and ATXN2 expr inh inactive.
Cc1c(Cl)ccc2c(C(=O)NCCCn3nccc3C)cc(-c3ccccn3)nc12 was read as HepG2 viability inactive, S2 tox inactive, TDP1 cell noCPT inconclusive, TGFb inhibitor inconclusive, DT40 TDP1 CPT 20.6µM and ATXN2 expr inh inactive.
Screening C=CC[C@H](CC(=O)N(CCO)Cc1ccccc1)C(=O)N[C@H](C)COC(=O)[C@@H](CC=C)Cc1ccc(F)cc1 returned HepG2 viability inactive, S2 tox inconclusive, TDP1 cell noCPT 21µM, TGFb inhibitor inconclusive, DT40 TDP1 CPT inconclusive and ATXN2 expr inh inactive.
For COc1ccc(-c2nnn3c2nc(NCCc2ccc(OC)c(OC)c2)c2ccccc23)cc1 the results were HepG2 viability inactive, S2 tox inactive, TDP1 cell noCPT 9.2µM, TGFb inhibitor inactive, DT40 TDP1 CPT 8.2µM and ATXN2 expr inh inactive.
`NC(=O)c1ncn([C@@H]2O[C@H](CNCc3cnc(N4CCOCC4)nc3)[C@@H](O)[C@H]2O)n1` gave HepG2 viability inactive, S2 tox inactive, TDP1 cell noCPT inactive, TGFb inhibitor inactive, DT40 TDP1 CPT inactive and ATXN2 expr inh inactive.
O=C(NCCc1ccccc1)c1sc2ncccc2c1-n1cccc1 was read as HepG2 viability inactive, S2 tox inconclusive, TDP1 cell noCPT inconclusive, TGFb inhibitor inconclusive, DT40 TDP1 CPT 25.9µM and ATXN2 expr inh inactive.

From PubChem
